FadD28 FP inh – blocks FadD28 binding to the bisubstrate probe; fluorescence polarization; inhibition, % at 12.5 µM; 0.22% of 360,000 active; in the data active = inhibition above about 8.5%, passing the limit was not always enough
GDH-TPI inh – inhibits GDH-TPI coupling enzymes, artifact for Mtb FBA screen | GDH-TPI coupled enzyme counterscreen, NADH absorbance | inhibition, % at 4.8 µM | 1.2% of 360,000 active | AID 588335; in the data active = inhibition above about 30%;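 also: 0% = DMSO wells and 100% = wells lacking the enzyme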
Rv3671c inh – Rv3671c (M. tuberculosis) protease inhibition; P9WHR9; 0.048% of 320,000 active; AID 2606; inhibition, % at 5.96 µM; in the data active = inhibition above about 38%;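 also: extracellular domain of Rv3671c used as enzyme; 0% = enzyme with DMSO and 100% = no enzyme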
Mtb bLac sens – beta-lactam sensitization of Mtb H37Rv; 0.27% of 330,000 active; inhibition, % at 25 µM; M. tuberculosis H37Rv growth with meropenem, percent inhibition; call rule not given here;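 also: growth measured after seven days incubation then overnight dye step; 0% = bacteria only wells and 100% = bacteria with antibiotic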
Mtb FBA inh – Mtb fructose-bisphosphate aldolase inhibition; inhibition, % at 1 µM; AID 588726; 2.3% of 360,000 active; purified M. tuberculosis FBA, fluorescence read-out; P9WQA3; in the data active = inhibition above about 27%;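 also: 0% = vehicle and 100% = reference inhibitor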
Target sequence (P9WQA3 whole entry, looked up): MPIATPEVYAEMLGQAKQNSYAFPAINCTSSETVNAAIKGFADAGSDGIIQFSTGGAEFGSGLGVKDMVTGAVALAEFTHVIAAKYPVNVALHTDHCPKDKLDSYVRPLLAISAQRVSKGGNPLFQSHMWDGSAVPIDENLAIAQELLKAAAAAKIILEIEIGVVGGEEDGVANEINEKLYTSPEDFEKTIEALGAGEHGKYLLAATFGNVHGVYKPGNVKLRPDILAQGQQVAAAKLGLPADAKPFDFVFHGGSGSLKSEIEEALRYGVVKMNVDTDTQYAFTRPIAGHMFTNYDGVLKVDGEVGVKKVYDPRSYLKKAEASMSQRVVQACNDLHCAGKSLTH
Mtb UGM inh – Mtb UDP-galactopyranose mutase inhibition; purified UGM, fluorescence polarization probe displacement; inhibition, % at 10 µM; 0.06% of 320,000 active; in the data active = inhibition above about 10%, passing the limit was not always enough
The depositor's hits bear a star; nt = not tested or not shown; + = active, no number. An excerpt weighted towards active compounds, which were near 3.7% of everything screened.

SMILES	FadD28 FP inh	GDH-TPI inh	Rv3671c inh	Mtb bLac sens	Mtb FBA inh	Mtb UGM inh
COCCN(C(=O)Cn1c(C(F)(F)F)nc2ccccc21)c1c(N)n(Cc2ccccc2)c(=O)[nH]c1=O	-5	2	-5	-21	0	2
O=C(NN1CCOCC1)c1c(-c2ccccc2)sc2ccccc12	1	2	3	1	-1	-4
Cc1c(CC(=O)O)c(=O)oc2cc(OCc3ccc(Cl)cc3)ccc12	-1	18	-5	-3	126*	2
O=C(NCc1ccco1)C1Cc2c(-c3cccc(F)c3)ccnc2O1 (configuration not stated)	-2	10	nt	nt	-2	nt
CCCCc1ccc(NC(=O)COC(=O)c2ccc3ncsc3c2)cc1	-1	2	nt	nt	-2	nt
CCc1cc2c(CN3CCN(CCO)CC3)cc(=O)oc2cc1O	-3	21	-4	-1	187*	0
Cc1ccc(-n2c(SCC(=O)c3c(N)n(C4CC4)c(=O)[nH]c3=O)nnc2N2CCOCC2)cc1	-5	-1	nt	nt	0	nt
COc1cc(C=NNC(=O)C(=O)Nc2cccc(Cl)c2)cc(OC)c1O	-1	39*	nt	nt	-4	nt
CN(CCC#N)C(=O)COC(=O)c1ccccc1OCc1ccccc1Cl	-4	-3	4	2	4	0
CC(=O)c1ccc2c(c1)C1C(Cl)C(Sc3ccccc3[N+](=O)[O-])CC1C(C(=O)O)N2 (configuration not stated)	20*	14	2	-7	-9	-2
O=C(c1cc2c(s1)-c1ccccc1OC2)N1CCCC1	0	27	-3	0	+	0
COc1ccc(C(=O)N/N=C/c2ccc(OC)c(COc3ccccc3)c2)cc1	-2	37*	-13	-15	4	2
c1ccc2c(c1)CC/C2=N/Nc1nc2ccccc2[nH]1	-4	49*	6	25	1	1
CCN(C(=O)COn1nnc2ccc(S(=O)(=O)N(C)C)cc21)C1CCS(=O)(=O)C1 (configuration not stated)	-1	1	13	2	0	0
C(=N\Nc1nc2ccccc2s1)/c1cccs1	1	42*	11	81	0	-1
Cc1cc(OCc2nn[nH]n2)c2c3c(c(=O)oc2c1)CCC3	-5	-3	4	-2	+	2
CSc1ccc(/C=N/NC(=O)c2ccccc2Cl)cc1	-1	72*	-12	8	8	1
CCOc1ccc(NC(=O)CN2CCN(CC(=O)Nc3cccc(F)c3)CC2)cc1	0	-7	-1	-9	153*	-1
COc1cccc(C2=N/C(=C\N(C)C)C(=O)O2)c1	0	37*	3	8	0	-1
N#C/C(=C(/O)CCl)c1nc2c(s1)CCc1ccccc1-2	nt	9	2	54	6	3
O=C1NC(=O)C2(CCCCCCC2)N1	0	3	nt	nt	-2	nt
O=C(Cc1ccc([N+](=O)[O-])cc1)c1ccc(O)cc1O	1	51*	2	-4	1	1
CCCc1cc(NCC2CCCO2)n2c(nc3ccccc32)c1C#N (configuration not stated)	-3	15	-11	-12	192*	2
CCOC(=O)c1cc(-c2ccccc2)nc2nc(N(CC)CC)sc12	-1	10	-16	24	65*	0
COc1ccc(S(=O)(=O)NC(N)=NCCc2ccccc2OC)cc1	-2	-4	14	-1	191*	5
Cn1c(C(=O)N[C@@H](Cc2ccccc2)C(=O)NCCC(=O)O)cc2cc(Cl)ccc21	0	14	nt	9	3	-1
Cc1cccc(C(=O)OCC(=O)NCc2ccc3c(c2)OCO3)c1C	0	-5	-7	-4	1	0
COc1ccccc1C1c2[nH]c3ccccc3c2CCN1Cc1ccc(NC(C)=O)s1 (configuration not stated)	0	32*	10	-7	8	1
O=C1OCC/C1=C1/NCCNC1=O	1	17	nt	nt	3	nt

Screens from PubChem.
